Experimental data: the supplement of paper PMC13380429

Test system: Vero E6 infected with SARS-CoV-2
Assay: inhibition of SARS-CoV-2 cytopathic effect; higher = more antiviral protection, active = above 15
Details: 48 h

Measured: inhibition of SARS-CoV-2 cytopathic effect

CC(C)(C)C(=O)OCOC(=O)[C@@H]1N2C(=O)[C@@H](/N=C/N3CCCCCC3)[C@H]2SC1(C)C [pivmecillinam]
inactive: 1 nM 1.02% | 8.33 nM 0.8% | 100 nM -0.38% | 833.33 nM -0.99% | 10000 nM 0.82%

[Cl][Ti][Cl].c1cc[cH-]c1.c1cc[cH-]c1 [titanocene-dichloride]
inactive: 1 nM 3.56% | 8.33 nM -0.14% | 100 nM 1.81% | 833.33 nM -1.85% | 10000 nM 0.26%

C[C@@H]1CC[C@H]2[C@@H](C)C(=O)O[C@@H]3O[C@@]4(C)CC[C@@H]1[C@]32OO4 [artemisinin]
inactive: 1 nM 0.52% | 8.33 nM 0.05% | 100 nM 3.13% | 833.33 nM 3.83% | 10000 nM 1.16%

O=C(Oc1cccc2cccnc12)c1ccccc1 [benzoxiquine]
inactive: 1 nM 1.28% | 8.33 nM 1.56% | 100 nM -0.45% | 833.33 nM -1.05% | 10000 nM -3.29%

CC(C)CN(C[C@@H](OP(=O)(O)O)[C@H](Cc1ccccc1)NC(=O)O[C@H]1CCOC1)S(=O)(=O)c1ccc(N)cc1 [fosamprenavir]
inactive: 1 nM -0.69% | 8.33 nM 0.83% | 100 nM 0.76% | 833.33 nM -0.52% | 10000 nM -2.55%

C[n+]1ccc(C(=O)NCc2ccccc2)cc1 [enisamium-iodide]
inactive: 1 nM -0.64% | 8.33 nM 7.37% | 100 nM -0.6% | 833.33 nM 4.79% | 10000 nM 0.11%

CCCCCCCCCCCCCCCC(=O)OC[C@H](O)[C@H]1OC(=O)C(O)=C1O [L-ascorbyl-6-palmitate]
inactive: 1 nM 2.02% | 8.33 nM 0.04% | 100 nM 0.01% | 833.33 nM 0.96% | 10000 nM -0.63%

CC1(C)S[C@@H]2[C@H](NC(=O)Cc3ccccc3)C(=O)N2[C@H]1C(=O)O [benzylpenicillin]
inactive: 1 nM -3.59% | 8.33 nM -1.58% | 100 nM -1.25% | 833.33 nM -1% | 10000 nM -2.39%

COc1cc2c(cc1OC)[C@@H]1Cc3ccc(OC)c(OC)c3CN1CC2 [rotundine]
inactive: 1 nM -0.42% | 8.33 nM -2.68% | 100 nM -1.22% | 833.33 nM 4.97% | 10000 nM 3.54%

Cc1sc2c(c1C)C(c1ccc(Cl)cc1)=N[C@@H](CC(N)=O)c1nnc(C)n1-2
inactive: 1 nM -0.7% | 8.33 nM -0.88% | 100 nM 0.16% | 833.33 nM -4.22% | 10000 nM -9.8%

CC(C)(O)C(Cl)(Cl)Cl [chlorobutanol]
inactive: 1 nM 0.34% | 8.33 nM 1.76% | 100 nM 0.44% | 833.33 nM 1.86% | 10000 nM -2.07%

CC(C)(C)C(=O)OCOP(=O)(COCCn1cnc2c(N)ncnc21)OCOC(=O)C(C)(C)C [adefovir-dipivoxil]
inactive: 1 nM 2.79% | 8.33 nM 1.23% | 100 nM -0.37% | 833.33 nM -2.27% | 10000 nM -3.69%

O=C(O)[C@@H](S)[C@@H](S)C(=O)O [dimercaptosuccinic-acid]
inactive: 1 nM 0.73% | 8.33 nM -1.78% | 100 nM -1.78% | 833.33 nM -1.02% | 10000 nM -2.75%

Cc1ccc(/C(=C\CN2CCCC2)c2cccc(/C=C/C(=O)O)n2)cc1 [acrivastine]
inactive: 1 nM 0.5% | 8.33 nM -0.13% | 100 nM 0.75% | 833.33 nM 6.14% | 10000 nM 1.35%

CC(=O)Nc1c(I)cc(I)c(C(=O)O)c1I [acetriazoic-acid]
inactive: 1 nM -0.01% | 8.33 nM 0.54% | 100 nM -0.88% | 833.33 nM 0.14% | 10000 nM -0.46%

CC(O)CC(=O)O (stereo not drawn) [beta-hydroxybutyrate]
inactive: 1 nM 7.02% | 8.33 nM 2.5% | 100 nM -2.77% | 833.33 nM -2.16% | 10000 nM -1.85%

CNC(=O)c1c(C)oc2cc(Oc3ncnc4cc(OC)c(OC)cc34)ccc12 [fruquintinib]
inactive: 1 nM 2.39% | 8.33 nM -2.79% | 100 nM -1.12% | 833.33 nM -3.32% | 10000 nM -0.11%

Oc1noc2c1CCNC2 [gaboxadol]
inactive: 1 nM -0.68% | 8.33 nM 2.6% | 100 nM 1.13% | 833.33 nM 0.58% | 10000 nM -2.2%

Nc1ccc(C(=O)O)c(O)c1 [aminosalicylate]
inactive: 1 nM -3.85% | 8.33 nM -0.82% | 100 nM -0.9% | 833.33 nM 0.11% | 10000 nM 0.97%

C[C@](N)(Cc1ccc(O)c(O)c1)C(=O)O [methyldopa]
inactive: 1 nM -0.96% | 8.33 nM 0.87% | 100 nM -0.52% | 833.33 nM -1.66% | 10000 nM 0.52%
